Measurements published in PubChem BioAssay AID485314 (National Center for Advancing Translational Sciences (NCATS), 2010).
Hit rate of the full screen: of about 340,000 compounds, about 4,500 (1.3%) were called active. Another 5% or so got no clear call; they are omitted. The sample as a whole holds a higher share of actives than the screen did. Unmarked numbers belong to inactive results. The call rests on the fitted dose curve; in most records, active means well fitted inhibition curve with a large enough effect; inconclusive means small, poorly fitted or top-dose-only effect, or another doubt; inactive means no such curve, though single readings can be large or run the other way.

target: DNA polymerase beta (Homo sapiens) (UniProt P06746); test: qHTS Assay for Inhibitors of DNA Polymerase Beta; conditions: Pol beta primer extension/strand displacement, fluorescence kinetic; series mostly up to 114 µM; activity change, negative = inhibition: at the top concentration
Outline: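 Kinetic readout of DNA synthesis with strand displacement by Pol beta. Compound and 10 nM enzyme sit 15 min at room temperature; 50 nM substrate starts the reaction, read immediately and at 10 min.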
On the % scale 0 is the no-effect control and ±100 the full control effect; potency means the concentration at half of the fitted maximal effect.

Compound	activity change, negative = inhibition [%]	Potency
CCN1CCN(CCCNC(=O)c2ccc3c(c2)sc2nc(-c4ccc(OC)cc4)cn23)CC1	0.356	–
CCCn1c(NCc2ccc(N(CC)CC)cc2)nc2ccccc21	-0.488	–
Cc1ccc(S(=O)(=O)N2CCCc3cc(NS(=O)(=O)c4cc(C)ccc4C)ccc32)cc1	8.08	–
C/C(=N\NC(=O)c1ccccc1F)c1ccccn1	11.4	–
O=C(/C=C/c1ccco1)Nc1ccc(Oc2ccccc2)cc1	13.9	–
Cc1c(CCC(=O)O)c(=O)oc2cc(OCc3ccc(Br)cc3)ccc12	15.4	–
COCCCNc1nc2c(-c3cccc(C)c3)nnn2c2ccc(Cl)cc12	–	35.5 µM (active)
CC(C)C(=O)Nc1nc2c(s1)CC(C(C)(C)C)CC2 (stereo unspecified)	-15.1	–
C/C(=N\NC(=O)Cc1ccc(Cl)cc1)c1ccccn1	18.3	–
CN(C)CCNC(=O)c1[nH]nc2c1CCc1ccccc1-2	4.83	–
O=S(=O)(c1ccc2nc(NCc3ccccc3Cl)ccc2c1)N1CCCCC1	6.35	–
Cc1ccc(-c2nnc(Nc3cccc(Br)c3)c3ccccc23)cc1S(=O)(=O)NCC1CCCO1 (stereo unspecified)	21.3	–
O=C(CCN1C(=O)/C(=C/c2cccs2)SC1=S)NNC(=O)c1cccc(O)c1	-8.72	–
Cc1cc(C)cc(N(CC(=O)NCCSCc2ccco2)S(C)(=O)=O)c1	0.739	–
COCCNC(=O)Nc1ccc2nc(-c3ccco3)c(-c3ccco3)nc2c1	–	2.24 µM (active)
c1ccc(-c2ccc(OCCN3CCOCC3)cc2)cc1	10.7	–
CCc1ccc(NC(=O)C2CCCN2S(=O)(=O)c2ccc3nc(-c4ccccc4)[nH]c3c2)cc1 (stereo unspecified)	–	12.6 µM (active)
COc1ccc(C2Sc3ccccc3NC3=C2C(=O)c2ccccc23)c(OC)c1OC (stereo unspecified)	-10.1	–
c1ccc2cc3c(NCCN4CCOCC4)ccnc3cc2c1	–	14.1 µM (active)
Cc1ccc(/C=C(\C#N)C(=O)Nc2cc(C)ccc2C)cc1	0.467	–
CN(C)CCCn1c(-c2ccc(Cl)cc2)csc1=Nc1ccccc1	-17.6	–
CCOC(=O)c1c(C)oc2nc(C)nc(N3CCN(c4ccc(OC)cc4)CC3)c12	-15.6	–
CC(=O)Nc1ccc(Nc2c3ccccc3nc3ccccc23)cc1	–	17.8 µM (active)
Cc1cc2c(cc3c(SCc4cccc(Cl)c4)nnc(C)n32)o1	2.13	–
COc1ccc(/C=C2\SC(=S)N(CC(=O)NNC(=O)c3ccncc3)C2=O)cc1	29.9	–
COc1cccc(CNC(=O)c2ccc3c(c2)N(Cc2ccc(C(F)(F)F)cc2)C(=O)c2ccccc2S3)c1OC	0.414	–
